Bioassay records deposited in PubChem by National Center for Advancing Translational Sciences (NCATS).
Pf Dd2 growth: qHTS Primary assay for Inhibitors of Plasmodium falciparum Dd2 growth in vitro; P. falciparum Dd2 growth, SYBR Green, 72 h; AID 1347417, 2020; 120,000 compounds, 4.3% hits; Potency, µM (top dose mostly 28.9 µM), inactives show at the highest dose activity, negative = inhibition, usual class: inhibitors; active = well fitted inhibition curve with a large enough effect;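 also: plate controls were DMSO vehicle for no effect and reference drug for full effect; nearly all actives have a fitted effect of over 65% in size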
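Readout: SYBR Green fluorescence, 485 nm excitation, 535 nm emission, after ~16 h lysis at 37C. Before that, Dd2-infected red cells (2.5% hematocrit) grew 72 h with compound, 29 uM top final concentration.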
The depositor's hits bear a star; i = inactive; [ ] = remark or other dose. The full list was thinned out, with hits kept by preference. Potency is read from the fitted curve at half-maximal effect.

SMILES | Pf Dd2 growth
COc1ccc(CCN2C(=O)c3[nH]nc(-c4ccccc4O)c3C2c2ccc(O)c(OC)c2)cc1 (centres undefined) | 10µM*
O=C(NCCc1ccc(Cl)cc1)c1ccc2c(c1)N(Cc1c(F)cccc1Cl)C(=O)CS2 | i
Cc1cc(C(=O)N2CCc3c(nc(-c4ccc(F)cc4)[nH]c3=O)C2)nn1C | -8%
CCC(C)(C)C(=O)N1CCn2c(nnc2[C@@H]2C[C@@H](O)CN2Cc2ccccc2)C1 | i
COC(=O)c1ccccc1NC(=O)Cn1ccn2nc(-c3ccc(F)cc3)c(CO)c2c1=O | -10%
COc1ccc(-c2ccc3nc(-c4ccc(C)c(F)c4)oc3c2)c(OC)c1OC | 11%
COCc1noc([C@@H]2CN(C(=O)CCc3nc4ccccc4[nH]3)C[C@H]2C(N)=O)n1 | -6%
COc1ccc(-c2cc(C[C@H]3CNCC[C@H]3CC(=O)N(C)Cc3ccccc3)no2)cc1 | 10µM*
O=C(Cn1cccc1-c1nc(-c2ccc3c(c2)OCO3)no1)Nc1cc(F)cc(F)c1 | 5µM*
O=C1NCc2ccccc2CC12CCCN(Cc1c(Cl)cncc1Cl)C2 (centres undefined) | -24%
Cc1ccc(C(=O)N2C(C(=O)NCC3CCCO3)COC23CCN(C(=O)CC(C)(C)C)CC3)cc1 (centres undefined) | -11%
COCCn1c(CN2C(=O)CCc3ccccc32)nnc1C1CC(N)C1 (centres undefined) | -2%
COc1ccc(NC(=O)N2C[C@@H](F)C[C@H]2C(=O)N2CCc3ccccc3C2)c(C)c1 | 10%
O=C(CN1C(=O)NC2(CCOCC2)C1=O)NCc1ccc(Cl)cc1 | 51%
O=c1c2c(n(Cc3cccnc3)n1-c1ccccc1)CN(CC1CC1)CC2 | i
O=C([C@@H]1C[C@H](Oc2cccnc2)CN1C(=O)c1ccc2ccccc2n1)N1CCCC1 | 18%
c1ccc(Cn2cc(CN3CCCOCC3)c(-c3cc4ccccc4o3)n2)cc1 | 11µM*
O=C(Cn1ncc2c3ccccc3n(Cc3ccc(F)cc3)c2c1=O)NCCC1=CCCCC1 | 43%[0.594 µM]
CCc1cn(C[C@H](NC(=O)Cc2ccccc2)C(=O)O)c(=O)[nH]c1=O | 16%[44.1 µM]
CCCn1ccnc1-c1c(-c2ccccc2)ncn1CCCC(=O)OC | 1%
COc1ccc(CNC(=O)CCS(=O)(=O)c2cc(Br)cc3c2N(C(C)=O)C(C)C3)cc1 (centres undefined) | 4%
CCOC(=O)c1cc(S(=O)(=O)N2CCN(c3cccc(OC)c3)CC2)[nH]n1 | -17%
COc1ccc(-c2ccc3ccccc3n2)c(OC)c1OC | -25%
OC[C@@H]1CNC[C@H]1C1CCN(CC2CCCCC2)CC1 | 51%
Cc1noc(-c2nc(-c3ccc(Cl)cc3)no2)n1 | -17%
SMILES | Pf Dd2 growth
O=C(Nc1ccc(Br)cc1F)N1CC=C(c2c[nH]c3ccccc23)CC1 | 1%
Cc1cc(C)c(Cn2c3ccccc3c3cnn(CC(=O)N4CCCCCC4)c(=O)c32)c(C)c1 | 7.1µM*
FC(F)(F)CN1C2CCC1CN(c1ncnc3sc(Cl)nc13)C2 | -10%
CCN(Cc1nccn1C)C(=O)c1cc(-c2cnc(C)nc2)nc2ccc(F)cc12 | -3%
COc1ccc(OC)c(NC(=O)Cn2cc(C(=O)c3ccc(Cl)cc3)c(=O)c3cc(OC)ccc32)c1 | 8.9µM*
COc1ccc(NC(=O)c2ccc3c(c2)c(C)c(C)n3Cc2ccc(F)cc2)cc1 | -17%
Cc1cccc(C(=O)N2C[C@@H]3CCCN4CCC[C@@H]([C@H]34)[C@H]2CCCC(=O)NCC2CC2)c1 | -25%
CCC1=C(C(=O)OC)C(c2ccccc2Cl)N2C(CC(=O)N(C)Cc3ccccc3)=CSC2=N1 (centres undefined) | -9%
CC(C)C(=O)Nc1ccc(C2(C(=O)N3CCN(c4ccccc4)CC3)CCCCC2)cc1 | 7.9µM*
Cc1ccc(-c2onc(C)c2C)cc1S(=O)(=O)N1CCCCC1 | 41%
CN1c2cc(C(=O)NCc3ccccc3Cl)ccc2C(=O)N2CCCC21 (centres undefined) | -8%
Cc1cc(C(=O)N(C)CC2CCCN(CCc3ccccc3F)C2)n[nH]1 (centres undefined) | -28%
Cc1nc(C2CC(O)C2)cc(N2CC(N3CCOCC3)C2)n1 (centres undefined) | -13%
CN1CCN(c2ccc3nnc(-c4cc(C(=O)Nc5cccc(Cl)c5)ccn4)n3n2)CC1 | i
CC1=NOC(C(=O)N2CCOc3c(O)cc(-c4nc(C)cnc4C)cc3C2)C1 (centres undefined) | -13%
